In PMC7862700, “An all-to-all approach to the identification of sequence-specific readers for epigenetic DNA modifications on cytosine” one finds binding signal data, which are given here for 1 sequence.

Common to all, as to assay: DAPPL (digital affinity profiling via proximity ligation, sequencing); 10 mM Tris-HCl pH 7.5, 50 mM NaCl, 1 mM DTT, 4% glycerol, room temperature, 30 min; GST-TFs on glutathione beads, 16-mer random dsDNA library, 0.1% formaldehyde crosslink after washing; high values mean tight binding
The target in assay [1] is T1, FLI1 (Homo sapiens, UniProt Q01543 1-452).
T1 sequence: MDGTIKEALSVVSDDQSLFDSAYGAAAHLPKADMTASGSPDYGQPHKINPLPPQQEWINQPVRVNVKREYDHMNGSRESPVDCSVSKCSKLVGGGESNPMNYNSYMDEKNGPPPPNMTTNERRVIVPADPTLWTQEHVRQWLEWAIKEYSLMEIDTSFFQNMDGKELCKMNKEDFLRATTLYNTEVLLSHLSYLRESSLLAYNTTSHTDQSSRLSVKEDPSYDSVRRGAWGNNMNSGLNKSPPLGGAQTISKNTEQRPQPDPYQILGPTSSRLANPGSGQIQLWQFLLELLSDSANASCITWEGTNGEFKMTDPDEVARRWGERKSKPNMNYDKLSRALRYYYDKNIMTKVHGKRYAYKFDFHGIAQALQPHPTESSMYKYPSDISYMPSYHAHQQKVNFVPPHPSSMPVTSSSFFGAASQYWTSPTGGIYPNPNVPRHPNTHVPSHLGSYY
The note with it: protein: recombinant; tags: N-terminal GST; dsDNA, one strand shown. The method in brief:
(§1)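 Binding signal is given per hexamer as its read frequency for a factor divided by its frequency in the tag-only sample. GST-fused human transcription factors were expressed in yeast, captured on glutathione beads, barcoded with DNA and pooled with that sample, then incubated with 200 nmole of a 16-mer random double-stranded DNA library in Tris/NaCl/DTT/glycerol buffer for 30 min at room temperature. The pools were then washed, crosslinked, proximity-ligated, amplified by PCR and sequenced on an Illumina NextSeq500.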

In assay [2] the target is T2, ELK1 (Homo sapiens, UniProt P19419 1-428).
T2 sequence: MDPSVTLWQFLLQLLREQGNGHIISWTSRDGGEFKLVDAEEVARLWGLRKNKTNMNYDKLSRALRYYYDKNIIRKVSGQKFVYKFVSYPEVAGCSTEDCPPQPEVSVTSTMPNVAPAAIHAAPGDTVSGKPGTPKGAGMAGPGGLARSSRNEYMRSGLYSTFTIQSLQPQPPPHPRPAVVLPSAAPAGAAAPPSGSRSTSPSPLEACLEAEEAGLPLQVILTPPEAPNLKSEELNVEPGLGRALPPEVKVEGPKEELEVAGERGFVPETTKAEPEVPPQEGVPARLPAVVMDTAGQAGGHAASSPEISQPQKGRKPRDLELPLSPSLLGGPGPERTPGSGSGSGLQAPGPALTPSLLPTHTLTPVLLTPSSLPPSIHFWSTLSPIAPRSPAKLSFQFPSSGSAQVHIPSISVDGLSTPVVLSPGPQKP
The conditions noted are these: protein: recombinant; tags: N-terminal GST; dsDNA, one strand shown. The method in brief: as §1

Assay [3] addresses T3, GABPA (Homo sapiens, UniProt Q06546 1-454).
T3 sequence: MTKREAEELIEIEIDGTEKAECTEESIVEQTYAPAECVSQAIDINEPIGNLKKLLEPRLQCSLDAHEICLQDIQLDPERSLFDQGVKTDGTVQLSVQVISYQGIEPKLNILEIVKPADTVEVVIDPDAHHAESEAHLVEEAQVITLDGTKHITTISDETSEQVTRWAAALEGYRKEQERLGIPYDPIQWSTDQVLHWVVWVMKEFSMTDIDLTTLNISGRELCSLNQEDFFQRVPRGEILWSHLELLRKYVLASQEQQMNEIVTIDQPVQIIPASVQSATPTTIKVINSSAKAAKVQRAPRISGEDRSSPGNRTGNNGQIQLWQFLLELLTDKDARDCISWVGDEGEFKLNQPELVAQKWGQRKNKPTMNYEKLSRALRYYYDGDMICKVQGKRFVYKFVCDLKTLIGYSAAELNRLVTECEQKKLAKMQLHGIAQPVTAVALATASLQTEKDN
The note with it: protein: recombinant; tags: N-terminal GST; dsDNA, one strand shown. The method in brief:
as §1

The target in assay [4] is T4, ERG (Homo sapiens, UniProt P11308 1-479).
T4 sequence: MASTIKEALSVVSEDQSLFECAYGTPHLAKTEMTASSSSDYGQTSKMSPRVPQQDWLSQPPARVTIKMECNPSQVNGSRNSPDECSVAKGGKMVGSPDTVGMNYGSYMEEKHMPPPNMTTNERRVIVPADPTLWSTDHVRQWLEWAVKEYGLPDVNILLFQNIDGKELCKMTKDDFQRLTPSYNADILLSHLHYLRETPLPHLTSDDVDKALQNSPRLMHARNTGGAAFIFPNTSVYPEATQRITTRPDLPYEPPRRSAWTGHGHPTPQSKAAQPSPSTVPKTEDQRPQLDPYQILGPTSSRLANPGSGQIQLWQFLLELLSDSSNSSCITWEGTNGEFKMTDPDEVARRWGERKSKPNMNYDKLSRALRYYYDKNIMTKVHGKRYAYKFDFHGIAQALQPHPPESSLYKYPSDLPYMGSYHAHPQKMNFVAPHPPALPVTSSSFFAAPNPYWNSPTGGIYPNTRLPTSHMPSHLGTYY
The note with it: protein: recombinant; tags: N-terminal GST; dsDNA, one strand shown. In short, it runs like this:
as §1

Assay [5] concerns the target ELF1 (Homo sapiens, UniProt P32519 1-619). The conditions noted are these: protein: recombinant; tags: N-terminal GST; dsDNA, one strand shown. The method in brief:
as §1

In assay [6] the target is T5, EHF (Homo sapiens, UniProt Q9NZC4 1-300).
T5 sequence: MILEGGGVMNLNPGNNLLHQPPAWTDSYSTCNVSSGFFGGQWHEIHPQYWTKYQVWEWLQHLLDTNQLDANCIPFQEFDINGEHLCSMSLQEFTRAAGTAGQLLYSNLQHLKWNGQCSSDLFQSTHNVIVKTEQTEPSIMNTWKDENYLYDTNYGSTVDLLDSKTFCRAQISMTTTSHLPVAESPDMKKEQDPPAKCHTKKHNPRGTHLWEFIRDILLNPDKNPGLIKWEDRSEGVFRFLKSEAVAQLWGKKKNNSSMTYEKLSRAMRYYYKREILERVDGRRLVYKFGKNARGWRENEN
The conditions noted are these: protein: recombinant; tags: N-terminal GST; dsDNA, one strand shown. The method in brief: as §1

Assay [7] concerns the target SPI1 (Homo sapiens, UniProt P17947 1-270). The conditions noted are these: protein: recombinant; tags: N-terminal GST; dsDNA, one strand shown. In short, it runs like this:
as §1

Assay [8] concerns the target SPIB (Homo sapiens, UniProt Q01892 1-262). The conditions noted are these: protein: recombinant; tags: N-terminal GST; dsDNA, one strand shown. In short, it runs like this: as §1
Assay [9] has as its target T6, ELK3 (Homo sapiens, UniProt P41970 1-407).
T6 sequence: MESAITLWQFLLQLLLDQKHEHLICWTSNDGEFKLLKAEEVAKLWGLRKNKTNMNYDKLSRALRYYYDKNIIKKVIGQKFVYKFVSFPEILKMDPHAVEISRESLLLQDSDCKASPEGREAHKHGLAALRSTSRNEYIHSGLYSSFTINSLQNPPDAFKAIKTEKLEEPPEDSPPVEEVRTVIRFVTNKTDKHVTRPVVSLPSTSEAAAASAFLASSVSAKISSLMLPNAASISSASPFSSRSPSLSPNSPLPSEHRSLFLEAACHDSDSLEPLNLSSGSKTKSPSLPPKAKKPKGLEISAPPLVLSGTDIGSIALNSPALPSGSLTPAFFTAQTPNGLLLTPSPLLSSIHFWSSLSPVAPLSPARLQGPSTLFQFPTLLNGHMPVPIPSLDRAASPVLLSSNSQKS
The conditions noted are these: protein: recombinant; tags: N-terminal GST; dsDNA, one strand shown. The method in brief: as §1

Assay [10] deals with T7, FEV (Homo sapiens, UniProt Q99581 1-238).
T7 sequence: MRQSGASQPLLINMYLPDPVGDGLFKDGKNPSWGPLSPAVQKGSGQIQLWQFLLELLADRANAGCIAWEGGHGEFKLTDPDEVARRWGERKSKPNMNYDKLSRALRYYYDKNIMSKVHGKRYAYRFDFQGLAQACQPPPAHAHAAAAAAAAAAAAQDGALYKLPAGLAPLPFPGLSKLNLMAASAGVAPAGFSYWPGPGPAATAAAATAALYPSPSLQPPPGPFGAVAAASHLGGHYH
The conditions noted are these: protein: recombinant; tags: N-terminal GST; dsDNA, one strand shown. The method in brief: as §1

Assay [11] has as its target ETV5 (Homo sapiens, UniProt P41161 1-510). The conditions noted are these: protein: recombinant; tags: N-terminal GST; dsDNA, one strand shown. In short, it runs like this:
as §1

Assay [12] deals with HSF1 (Homo sapiens, UniProt Q00613 1-529). The note with it: protein: recombinant; tags: N-terminal GST; chain copies: 3; dsDNA, one strand shown. In short, it runs like this: as §1
Chain of HSF1 (Q00613 whole entry): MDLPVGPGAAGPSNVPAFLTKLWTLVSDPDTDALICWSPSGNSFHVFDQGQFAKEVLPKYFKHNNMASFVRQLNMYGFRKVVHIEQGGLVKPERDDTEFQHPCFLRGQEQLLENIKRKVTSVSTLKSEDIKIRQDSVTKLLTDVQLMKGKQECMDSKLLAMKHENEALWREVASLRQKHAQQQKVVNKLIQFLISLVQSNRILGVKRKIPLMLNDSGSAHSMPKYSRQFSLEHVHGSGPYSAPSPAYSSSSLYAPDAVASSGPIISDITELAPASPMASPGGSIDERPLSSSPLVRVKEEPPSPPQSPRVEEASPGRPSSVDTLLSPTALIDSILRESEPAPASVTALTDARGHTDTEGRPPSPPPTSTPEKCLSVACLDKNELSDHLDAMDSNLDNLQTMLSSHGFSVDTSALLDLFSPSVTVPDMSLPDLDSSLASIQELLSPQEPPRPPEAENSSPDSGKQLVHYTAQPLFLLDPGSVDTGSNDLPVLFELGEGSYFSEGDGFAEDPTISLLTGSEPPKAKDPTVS
Assay [13] has as its target T8, SPIC (Homo sapiens, UniProt Q8N5J4 1-248).
T8 sequence: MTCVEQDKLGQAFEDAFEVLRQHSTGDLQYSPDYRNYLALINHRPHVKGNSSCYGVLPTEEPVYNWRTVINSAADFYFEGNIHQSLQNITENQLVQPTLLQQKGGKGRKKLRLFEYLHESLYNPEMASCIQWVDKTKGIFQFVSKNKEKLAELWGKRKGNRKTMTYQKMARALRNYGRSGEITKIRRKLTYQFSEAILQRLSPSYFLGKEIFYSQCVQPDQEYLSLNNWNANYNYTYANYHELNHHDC
The note with it: protein: recombinant; tags: N-terminal GST; dsDNA, one strand shown. In short, it runs like this:
as §1

The target in assay [14] is ELF4 (Homo sapiens, UniProt Q99607 1-663). The note with it: protein: recombinant; tags: N-terminal GST; dsDNA, one strand shown. The method in brief:
as §1

The target of assay [15] is T9, ELK4 (Homo sapiens, UniProt P28324-2 1-405).
T9 sequence: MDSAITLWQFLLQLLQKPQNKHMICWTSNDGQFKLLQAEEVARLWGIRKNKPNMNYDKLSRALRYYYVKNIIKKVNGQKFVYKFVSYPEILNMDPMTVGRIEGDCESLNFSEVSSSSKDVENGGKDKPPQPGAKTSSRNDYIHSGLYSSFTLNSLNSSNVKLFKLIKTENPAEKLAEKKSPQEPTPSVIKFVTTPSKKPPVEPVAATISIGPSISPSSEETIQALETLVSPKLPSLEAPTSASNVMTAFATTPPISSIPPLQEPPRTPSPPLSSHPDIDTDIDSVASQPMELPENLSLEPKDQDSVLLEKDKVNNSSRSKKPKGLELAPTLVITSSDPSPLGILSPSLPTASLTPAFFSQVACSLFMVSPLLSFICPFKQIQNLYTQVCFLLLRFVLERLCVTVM
The conditions noted are these: protein: recombinant; tags: N-terminal GST; dsDNA, one strand shown. In short, it runs like this: as §1

Assay [16] has as its target T10, ETV2 (Homo sapiens, UniProt O00321 1-342).
T10 sequence: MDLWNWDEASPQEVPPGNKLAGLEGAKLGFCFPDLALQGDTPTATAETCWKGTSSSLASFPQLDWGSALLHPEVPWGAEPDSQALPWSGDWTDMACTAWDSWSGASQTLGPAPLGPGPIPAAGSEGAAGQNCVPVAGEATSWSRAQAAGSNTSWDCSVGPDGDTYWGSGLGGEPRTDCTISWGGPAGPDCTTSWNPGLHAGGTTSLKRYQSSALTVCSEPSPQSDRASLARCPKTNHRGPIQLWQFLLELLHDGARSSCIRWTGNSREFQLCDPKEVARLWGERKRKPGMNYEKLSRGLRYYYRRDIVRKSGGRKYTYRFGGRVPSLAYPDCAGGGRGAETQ
The note with it: protein: recombinant; tags: N-terminal GST; dsDNA, one strand shown. The method in brief: as §1

Assay [17] has as its target T11, ELF3 (Homo sapiens, UniProt P78545 1-371).
T11 sequence: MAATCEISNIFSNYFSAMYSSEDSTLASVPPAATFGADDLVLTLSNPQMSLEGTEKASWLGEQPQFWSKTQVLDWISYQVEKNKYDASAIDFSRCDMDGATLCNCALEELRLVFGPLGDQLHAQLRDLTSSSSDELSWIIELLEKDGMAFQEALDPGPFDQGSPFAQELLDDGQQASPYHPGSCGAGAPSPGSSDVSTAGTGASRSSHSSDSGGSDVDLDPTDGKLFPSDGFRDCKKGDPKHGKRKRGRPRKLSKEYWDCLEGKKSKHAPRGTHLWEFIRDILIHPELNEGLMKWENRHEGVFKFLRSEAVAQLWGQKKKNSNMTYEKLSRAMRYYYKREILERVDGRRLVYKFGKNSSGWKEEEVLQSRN
The note with it: protein: recombinant; tags: N-terminal GST; dsDNA, one strand shown. The method in brief:
as §1

Assay [18] concerns the target CRX (Homo sapiens, UniProt O43186 1-299). The note with it: protein: recombinant; tags: N-terminal GST; dsDNA, one strand shown. In short, it runs like this: as §1
In assay [19] the target is ETV1 (Homo sapiens, UniProt P50549 1-477). The note with it: protein: recombinant; tags: N-terminal GST; dsDNA, one strand shown. The method in brief:
as §1

Chain of ELF1 (P32519 whole entry): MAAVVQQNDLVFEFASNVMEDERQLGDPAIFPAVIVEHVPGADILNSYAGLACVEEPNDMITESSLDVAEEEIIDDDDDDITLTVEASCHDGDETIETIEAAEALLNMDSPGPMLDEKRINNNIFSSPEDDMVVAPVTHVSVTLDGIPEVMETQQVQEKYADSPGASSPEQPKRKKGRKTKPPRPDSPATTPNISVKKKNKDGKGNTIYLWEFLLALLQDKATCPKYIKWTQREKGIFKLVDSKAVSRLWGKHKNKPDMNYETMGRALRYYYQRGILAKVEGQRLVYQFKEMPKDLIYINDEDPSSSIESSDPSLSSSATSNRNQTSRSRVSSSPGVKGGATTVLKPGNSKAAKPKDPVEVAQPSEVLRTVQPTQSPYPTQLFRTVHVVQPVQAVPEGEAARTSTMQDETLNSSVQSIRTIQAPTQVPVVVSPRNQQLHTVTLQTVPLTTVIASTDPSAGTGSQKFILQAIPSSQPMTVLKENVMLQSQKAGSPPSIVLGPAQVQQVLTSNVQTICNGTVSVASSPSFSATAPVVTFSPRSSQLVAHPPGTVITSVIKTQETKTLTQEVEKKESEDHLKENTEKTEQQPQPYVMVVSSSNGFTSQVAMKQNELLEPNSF
Chain of ELF4 (Q99607 whole entry): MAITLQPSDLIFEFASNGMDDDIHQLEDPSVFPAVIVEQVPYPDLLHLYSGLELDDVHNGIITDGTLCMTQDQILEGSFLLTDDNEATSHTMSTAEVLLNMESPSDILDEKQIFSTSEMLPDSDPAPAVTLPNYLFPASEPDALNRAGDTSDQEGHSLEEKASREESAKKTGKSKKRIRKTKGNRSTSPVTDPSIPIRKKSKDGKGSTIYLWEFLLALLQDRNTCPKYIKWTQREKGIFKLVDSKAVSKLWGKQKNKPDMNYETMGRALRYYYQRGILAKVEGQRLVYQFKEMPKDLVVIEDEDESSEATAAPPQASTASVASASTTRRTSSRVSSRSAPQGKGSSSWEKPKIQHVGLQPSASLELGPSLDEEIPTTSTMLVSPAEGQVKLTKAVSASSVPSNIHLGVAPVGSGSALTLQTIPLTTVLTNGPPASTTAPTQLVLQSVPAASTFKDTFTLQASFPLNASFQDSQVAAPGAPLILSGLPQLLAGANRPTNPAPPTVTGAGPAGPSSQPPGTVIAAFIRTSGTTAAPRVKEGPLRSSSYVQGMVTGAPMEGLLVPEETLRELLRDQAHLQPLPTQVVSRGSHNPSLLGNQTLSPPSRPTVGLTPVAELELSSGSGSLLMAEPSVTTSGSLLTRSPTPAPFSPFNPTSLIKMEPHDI
Chain of SPIB (Q01892 whole entry): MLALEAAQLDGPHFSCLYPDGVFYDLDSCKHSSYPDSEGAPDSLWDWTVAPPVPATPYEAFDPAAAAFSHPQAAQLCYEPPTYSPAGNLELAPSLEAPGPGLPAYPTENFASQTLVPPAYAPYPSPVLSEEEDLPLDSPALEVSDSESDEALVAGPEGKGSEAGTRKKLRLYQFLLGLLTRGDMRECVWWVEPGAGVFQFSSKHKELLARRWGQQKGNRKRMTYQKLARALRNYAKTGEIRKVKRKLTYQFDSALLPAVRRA
Chain of CRX (O43186 whole entry): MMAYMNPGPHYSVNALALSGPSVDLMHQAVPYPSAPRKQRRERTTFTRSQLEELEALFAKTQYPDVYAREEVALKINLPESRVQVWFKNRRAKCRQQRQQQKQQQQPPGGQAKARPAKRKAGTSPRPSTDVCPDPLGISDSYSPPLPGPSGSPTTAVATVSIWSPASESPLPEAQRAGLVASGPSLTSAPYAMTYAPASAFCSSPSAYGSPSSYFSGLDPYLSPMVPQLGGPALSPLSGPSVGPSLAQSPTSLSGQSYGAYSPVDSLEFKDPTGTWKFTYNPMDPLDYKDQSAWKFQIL
Chain of ETV5 (P41161 whole entry): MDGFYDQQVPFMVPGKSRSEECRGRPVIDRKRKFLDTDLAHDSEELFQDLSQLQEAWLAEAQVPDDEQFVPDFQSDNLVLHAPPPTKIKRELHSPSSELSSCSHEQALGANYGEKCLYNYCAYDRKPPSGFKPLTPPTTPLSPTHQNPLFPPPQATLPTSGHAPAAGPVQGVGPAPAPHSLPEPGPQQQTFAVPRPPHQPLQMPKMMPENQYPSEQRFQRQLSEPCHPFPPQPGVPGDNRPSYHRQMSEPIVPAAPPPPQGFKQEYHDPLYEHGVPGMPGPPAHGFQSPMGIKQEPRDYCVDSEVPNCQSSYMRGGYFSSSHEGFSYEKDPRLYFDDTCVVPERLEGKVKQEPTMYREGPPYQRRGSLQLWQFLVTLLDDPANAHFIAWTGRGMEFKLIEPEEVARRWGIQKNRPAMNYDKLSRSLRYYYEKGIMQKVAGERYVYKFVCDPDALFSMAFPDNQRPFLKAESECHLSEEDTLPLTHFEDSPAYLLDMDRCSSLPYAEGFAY
Chain of ETV1 (P50549 whole entry): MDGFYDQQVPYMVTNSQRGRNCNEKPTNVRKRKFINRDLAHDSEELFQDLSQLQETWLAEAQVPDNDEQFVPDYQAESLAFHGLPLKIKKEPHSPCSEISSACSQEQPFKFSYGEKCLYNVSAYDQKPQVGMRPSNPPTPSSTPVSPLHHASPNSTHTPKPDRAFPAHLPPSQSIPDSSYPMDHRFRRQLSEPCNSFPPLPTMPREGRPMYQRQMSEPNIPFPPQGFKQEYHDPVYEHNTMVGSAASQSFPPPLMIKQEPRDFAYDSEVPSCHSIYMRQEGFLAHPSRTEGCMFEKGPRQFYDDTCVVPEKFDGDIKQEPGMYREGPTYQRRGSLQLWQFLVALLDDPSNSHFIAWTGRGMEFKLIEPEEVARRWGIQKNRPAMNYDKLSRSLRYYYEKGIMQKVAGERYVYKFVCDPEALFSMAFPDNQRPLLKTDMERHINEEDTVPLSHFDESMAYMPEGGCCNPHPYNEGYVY

Take TTTTTT: the binding signal was 1.12 fold enrichment (6-mer frequency, TF over GST control) in [1]; 1.05 fold enrichment (6-mer frequency, TF over GST control) in [2]; 1.25 fold enrichment (6-mer frequency, TF over GST control) in assay [3]; 1.12 fold enrichment (6-mer frequency, TF over GST control) in assay [4]; 1.25 fold enrichment (6-mer frequency, TF over GST control) in assay [5]; 1.2 fold enrichment (6-mer frequency, TF over GST control) in assay [6]. For the same sequence, the binding signal in assay [7] is 1.36 fold enrichment (6-mer frequency, TF over GST control); in [8] it was 1.22 fold enrichment (6-mer frequency, TF over GST control); in [9] it was 1.34 fold enrichment (6-mer frequency, TF over GST control); in assay [10], 1.17 fold enrichment (6-mer frequency, TF over GST control); in assay [11], 1.23 fold enrichment (6-mer frequency, TF over GST control); in assay [12], 1.23 fold enrichment (6-mer frequency, TF over GST control). In addition, the binding signal in assay [13] is 1.3 fold enrichment (6-mer frequency, TF over GST control); in assay [14] it was 1.19 fold enrichment (6-mer frequency, TF over GST control); in assay [15] it was 1.17 fold enrichment (6-mer frequency, TF over GST control); in assay [16], 1.4 fold enrichment (6-mer frequency, TF over GST control); in assay [17], 1.33 fold enrichment (6-mer frequency, TF over GST control); in assay [18], 1.24 fold enrichment (6-mer frequency, TF over GST control). In [19], the binding signal was 1.36 fold enrichment (6-mer frequency, TF over GST control).
